These results are taken from PubChem BioAssay (NCI).

This is part of a sample that, as a whole, favours compounds with a hit. Of some 83,000 tested, about 20% had one in any assay.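 Each cell line was grown in a 96-well plate and treated with one concentration of compound for 48 hours. Values below 10 were considered active.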 Active and inactive are the calls of the source.

The test concerns MCF7 breast. Put plainly: NCI-60 one-dose screen, 48 h (100 = growth as untreated, 0 = no growth, -100 = all killed). Conditions: 10 µM unless noted.
Consider `CN1CCN(Cc2ccc(NC(=O)c3cncc(C#Cc4cnc5ccc(OCC6(C)COC6)nn45)c3)cc2C(F)(F)F)CC1`, for which the growth is -76% (active). In the case of `CC(=O)c1cc(C(=O)c2ccc(Br)cc2)n2cc(C)cc(C)c12`, the growth was 85.3% (inactive). For the compound `COC(=O)C[Se]C(=O)Cc1c(C)n(C(=O)c2ccc(Cl)cc2)c2ccc(OC)cc12`, the growth was 28.2% (inactive). Consider `N#Cc1cccc(CN2CCC3=C(C2)C(=O)N(Cc2ccc(Cl)cc2)C2=NCCCN23)c1`, for which the growth is 14.2% (inactive). With `C=CCn1c(SCC(=O)Nc2ccc(C(=O)/C=C/c3ccc(C)cc3)cc2)nnc1-c1c[nH]c2ccccc12`, the growth was 20.2% (inactive). `CCCn1cnc2c(c1=N)C(c1ccc(OC)cc1)c1sc3c(CC)cccc3c1O2` (stereo not drawn): the growth was 18.4% (inactive). Take `Cc1ccc(-c2cc3nc(C(Cl)Cl)nc(C)n3n2)cc1`: the growth was 88.3% (inactive).

As to `CCOC(=O)C(=O)CC(=O)N1C(=S)NC(=O)C1CC(C)C` (stereo not drawn), the growth was 95.8% (inactive). `COc1ccc(-c2nc(C(Cl)Cl)nc3cc(-c4ccccc4)nn23)cc1`: the growth is 29.3% (inactive). Take `CNC(=O)c1cc(-c2ccc(NS(=O)(=O)c3ccc(C)cc3)cc2)nc2cccnc12`: the growth was 72.9% (inactive). In the case of `NC(N)=Nc1ccc(Oc2cccc(Nc3ccc(Cl)c(C(F)(F)F)c3)c2)cn1`, the growth is -60.3% (active).

As to `CCN1CCN(Cc2ccc(C(=O)Nc3ccc(C)c(Oc4ccc(-c5[nH]nc6ncnc(N)c56)cc4)c3)cc2C(F)(F)F)CC1`, the growth is 70.6% (inactive). With `COc1ccc(NC(=O)Nc2ccc3c(ccn3C(=O)c3cccc(F)c3)c2)cc1`, the growth is 60.4% (inactive).

Regarding `CCn1c(SCC(=O)Nc2cccc(C(=O)/C=C/c3ccccc3Cl)c2)nc2ccccc2c1=O`, the growth is 17.1% (inactive).

Regarding `COc1ccc(-c2nn(-c3ccc(S(C)(=O)=O)cc3)cc2/C=N/O)cc1`, the growth is 106% (inactive). With `NC(N)=Nc1ccc(Oc2ccc(Nc3ccc(Cl)c(C(F)(F)F)c3)cc2)cc1`, the growth was 2.64% (active). As for `COc1ccc(NC(=O)CSc2nnc(-c3ccc4nc(-c5ccc(OC)c(OC)c5)[nH]c4c3)o2)cc1OC`, the figure is 91.9% (inactive); as for `Cc1ccc(-n2c(/C=C3\C(=O)Nc4ccccc43)ccc2CO)cc1`, 34.5% (inactive); as for `O=C(NNc1nc2cc(F)ccc2n2c(CO)ccc12)c1cnccn1`, 8.73% (active). With `Nc1ccccc1NC(=O)c1ccc(NC(=O)C/C=C/c2cccnc2)cn1`, the growth is 5.84% (active).

Consider `Cn1ccnc1C(=O)/C=C/c1ccc(CNC(=O)c2c(F)c(F)c(F)c(F)c2F)cc1`, for which the growth was 19.4% (inactive). With `C#C[C@]1(O)CC[C@H]2[C@@H]3CC=C4c5sc(-c6cccc(O)c6)nc5CC[C@]4(C)[C@H]3CC[C@@]21C`, the growth is -28% (active).

For the compound `COc1cc2c(cc1OC)C(Sc1ccc(F)cc1)c1c(nc(N)c(C#N)c1N)O2` (stereo not drawn), the growth is -88.3% (active). Consider `N#Cc1cn(Cc2ccc(Cl)cc2Cl)c(C(=O)c2ccc(Br)cc2)c1N`, for which the growth was 87.2% (inactive). The value for `O=C(O)c1ccc(-n2cc(CNc3cc(F)c(F)c(F)c3)c(-c3cccc(F)c3)n2)cc1` was 41% (inactive). Turning to `CCc1cccc(NC(=O)CNc2cc(S(=O)(=O)N(C)C)cc(C)c2C)c1`, the growth is 91.7% (inactive). The value for `COc1ccc2c(c1)c(-c1cc(N)n3nc(-c4cn(C)c5ccc(OC)cc45)cc3n1)cn2C` was 32.5% (inactive); that for `C=C(C=O)[C@@H]1CC[C@]2(COC(C)=O)CC[C@]3(C)C(CC[C@@H]4[C@@]5(C)CC[C@H](OC(C)=O)C(C)(C)[C@@H]5CC[C@]43C)[C@@H]12` (stereo partly drawn) was -33.5% (active); that for `COc1ccc(-c2nc3ccc(-c4nnc(SCC(=O)Nc5ccc(C(=O)/C=C/c6ccc(Cl)cc6)cc5)o4)cc3[nH]2)cc1` was 78% (inactive).

`COc1ccc(/C=C(\C#N)C(=O)N2c3ccccc3Sc3ccc(SC)cc32)cc1F`: the growth is 95.9% (inactive). Turning to `O=C(CNc1nc(-c2cccc([N+](=O)[O-])c2)cs1)Nc1cccc(Cl)c1`, the growth was 91.3% (inactive). For `CC1(C)CC[C@]23CC[C@]4(C)[C@H](CC[C@@H]5[C@@]6(C)CCCN(CO)C(C)(C)[C@@H]6CC[C@]54C)[C@H]2[C@H]1OC3`, the growth is 17.1% (inactive). `C=C(C=O)[C@@H]1CC[C@]2(C)[C@H](CC=C3[C@H]4[C@@H](C)[C@H](C)CC[C@]4(C(=O)OC)CC[C@]32C)[C@@]1(C)CCC#N`: the growth was -20.1% (active). As for `CN(C)C(=O)c1cc(-c2ccc3ncnc(NCc4ccccc4)c3c2)cnc1N`, the figure is 77.5% (inactive).

Regarding `O=S(=O)(NCCCNc1nccc(-c2[nH]c(-c3ccccc3)nc2-c2ccc(Cl)c(O)c2)n1)c1cccc2ccccc12`, the growth is 16.4% (inactive). The value for `Nc1ccccc1NC(=O)c1ccc(NC(=O)C/C=C/c2cccnc2)cc1` was 17.4% (inactive); that for `COc1cc(-c2nc(SCCC(C)C)nc(NNC(=O)c3ccncc3)c2C#N)cc(OC)c1OC` was 74.7% (inactive); that for `O=C(NNc1nc2cc(F)c(F)cc2n2cccc12)c1cnccn1` was 14% (inactive).
